Assay [1] is described as follows: Nuclear factor erythroid 2-related factor 2/antioxidant responsive element (Nrf2/ARE) small molecule agonists: qHTS cell viability counter screen in human keratinocytes (AID 1919968; active = well fitted curve in the direction sought with a large enough effect in the repeat runs; an effect the other way counts as inactive or inconclusive; note: nearly all actives have a fitted effect of over 55% in size). Put shortly:
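Cytotoxicity was multiplexed with the Nrf2/ARE luciferase assay in the same wells. Stably transfected HaCaT keratinocytes were treated with test compounds for 23 h at 37 C. Cell viability was then measured by CellTiter-Fluor fluorescence.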

The nature of assay [2]: Nuclear factor erythroid 2-related factor 2/antioxidant responsive element (Nrf2/ARE) small molecule agonists: luciferase reporter gene qHTS assay in human keratinocytes (AID 1919969). Note: nearly all actives have a fitted effect of over 35% in size.
The target of assay [3] is Gonadotropin-releasing hormone receptor (Homo sapiens) (UniProt P30968). In words: Human gonadotropin-releasing hormone receptor (GnRHR) small molecule agonists, calcium flux assay in GnRHR-HEK293 cells (AID 1920063). Note: nearly all actives have a fitted effect of over 35% in size. Put shortly:
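Agonist activity was measured as intracellular calcium flux in HEK293 cells engineered to stably express human GnRHR. After dye loading for 1 hour at 37 C, compounds in DMSO were added and fluorescence was followed for 3 minutes.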

Assay [4] concerns the target KiSS-1 receptor (Homo sapiens) (UniProt Q969F8). In words: Human kisspeptin (KISS1R) small molecule agonists, calcium flux assay in KISS1R-HEK293 cells (AID 1920064; active = well fitted curve in the direction sought with a large enough effect in the repeat runs; an effect the other way counts as inactive or inconclusive). Put shortly: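 Agonist activity is monitored as intracellular calcium rise in engineered HEK293 cells carrying human KISS1R. Cells are dye-loaded for 1 h at 37 C before compound addition, and fluorescence is recorded for 3 min.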

Assay [5] in a line: G protein-coupled receptor (GPCR) small molecule agonists, calcium flux assay: HEK293 wild type cell line counter screen (AID 1920065). A digest of the protocol: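 Seed cells, incubate 18 h (37 C, 5% CO2); add calcium dye, 1 h at 37 C; pin-transfer compounds, ATP control or DMSO; read fluorescence 480/540 nm each second for 3 min.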
The nature of assay [6]: p53 small molecule agonists, cell-based qHTS assay with human liver microsomes (AID 1963577).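 Note: p53 response element beta-lactamase reporter cells with liver microsomes plus NADPH.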 A digest of the protocol: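 Reporter activation was measured by LiveBLAzer fluorescence intensity in p53RE-bla cells, which had been exposed to compounds for 16 h at 37 C alongside 0.5 mg/mL human liver microsomes and 0.5 mg/mL NADPH (final concentrations).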
Assay [7] is described as follows: p53 small molecule agonists, cell-based qHTS assay with rat liver microsomes (AID 1963578). Put shortly:
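Compound in DMSO added to p53RE-bla cells 5 h post-plating; rat microsomes/NADPH 0.5 mg/mL final; 16 h, 37 C; LiveBLAzer 2 h RT.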

Assay [8] is described as follows: p53 small molecule agonists, cell-based qHTS assay with human liver microsomes: qHTS cell viability counter screen (AID 1963579). Note: nearly all actives have a fitted effect of over 45% in size. A digest of the protocol:
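HLM-supplemented (0.5 mg/mL final) and NADPH-supplemented (0.5 mg/mL final) p53RE-bla cultures, 4,000 cells per well, were dosed with compounds in DMSO for 16 h at 37 C; luminescent ATP detection (CellTiter-Glo, 30 min, room temperature) quantified surviving cells.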

Assay [9] can be described thus: p53 small molecule agonists, cell-based qHTS assay with rat liver microsomes: qHTS cell viability counter screen (AID 1963580). Note: nearly all actives have a fitted effect of over 45% in size. Put shortly:
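Counter screen for cytotoxicity under metabolic activation: rat liver microsomes and NADPH, 0.5 mg/mL final each, added with compounds to p53RE-bla HCT-116 cells; 16 h at 37 C, then ATP luminescence read.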

A short description of assay [10]: p53 small molecule agonists, cell-based qHTS assay: qHTS cell viability counter screen (AID 1963581). Note: nearly all actives have a fitted effect of over 45% in size. Put shortly: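 Viability was counter-screened in parallel with the p53 agonist reporter by measuring intracellular ATP luminescence in the same HCT-116 p53RE-bla wells after 16 h compound treatment at 37 C.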
Assay [11] in a line: p53 small molecule agonists, cell-based qHTS assay (AID 1963582; active = well fitted activation curve with a large enough effect in the signal ratio in the repeat runs, not every such curve was filed as active; the % refers to the signal ratio). A digest of the protocol: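 Cells carrying a p53-responsive bla reporter are treated with test compounds for 16 h at 37 C; beta-lactamase activity is then detected with LiveBLAzer B/G FRET substrate after 2 h at room temperature.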
Assay [12] deals with 5-hydroxytryptamine receptor 2A (Homo sapiens) (UniProt P28223). The experiment in a line: 5-hydroxytryptamine receptor 2A (HTR2A) small molecule agonists, cell-based qHTS assay (AID 1963587). Note: nearly all actives have a fitted effect of over 30% in size. Put shortly:
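HTR2A-CHO cells, plated 18 h at 37 C/5% CO2, dye-loaded 1 h at 37 C; compounds in DMSO added by pin tool (agonist mode). Intracellular calcium flux read as kinetic fluorescence on FDSS over 2 min at 1 s intervals.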

The target in assay [13] is Muscarinic acetylcholine receptor M1 (Homo sapiens) (UniProt P11229). In words: Cholinergic receptor muscarinic 1 (CHRM1) small molecule antagonists, cell-based qHTS assay (AID 1963588). Note: nearly all actives have a fitted effect of over 40% in size. Note: potency is the fitted concentration of half-maximal effect. A digest of the protocol:
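Compounds were tested at 15 concentrations in three independent runs. Dye-loaded CHRM1-CHO cells were exposed 5 min at room temperature before stimulation by acetylcholine added at 50nM. Intracellular calcium was read kinetically on FDSS for 3 min.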

Assay [14] has the same target. In words: Cholinergic receptor muscarinic 1 (CHRM1) small molecule agonists, cell-based qHTS assay (AID 1963589). Note: nearly all actives have a fitted effect of over 35% in size. A digest of the protocol: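 Cells were plated and incubated 18 h at 37 C/5% CO2, loaded with calcium dye for 1 h at 37 C, then treated with compounds in DMSO. Fluorescence was recorded kinetically at 1 sec intervals.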
Assay [15] in a line: cAMP Responsive Elements (CRE) small molecule agonists, cell-based qHTS assay (AID 1963590). Put shortly:
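Cells carrying a CRE-driven beta-lactamase reporter (HEK 293T) are seeded, incubated overnight (18 h), and treated with test compounds for 3 h at 37 C; reporter activity is then detected with a FRET substrate after 2 h at room temperature.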

Assay [16] in a line: cAMP Responsive Elements (CRE) small molecule antagonists, cell-based qHTS assay (AID 1963591; active = well fitted inhibition curve with a large enough effect in the signal ratio in the repeat runs, not every such curve was filed as active; the % refers to the signal ratio). A digest of the protocol:
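Cells (CRE-bla HEK 293T, DMEM with 10% dialyzed FBS and 25 mM HEPES) are seeded and incubated 18 h. Compounds are added with NKH477 agonist at 0.25 uM final for 3 h, then FRET substrate for 2 h.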

Assay [17] has as its target Beta-2 adrenergic receptor (Homo sapiens) (UniProt P07550). In words: Adrenergic beta2 receptor (ADRB2) small molecule antagonists, cell-based qHTS assay (AID 1963592). Note: series mostly up to about 92 µM; nearly all actives have a fitted effect of over 50% in size. A digest of the protocol:
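Assay format: CHO-ADRB2 cells, 18-20hr seeding at 37C/5% CO2, then compound plus 1nM isoproterenol agonist mix for 0.5hr RT. Homogeneous time-resolved fluorescence cAMP detection after 1hr, expressed as 665/615 nm ratio.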

For assay [18] the target is unchanged. The experiment in a line: Adrenergic beta2 receptor (ADRB2) small molecule agonists, cell-based qHTS assay (AID 1963593).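 Note: CHO cells stably overexpressing human ADRB2.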 Put shortly:
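CHO cells stably over-expressing ADRB2 were plated overnight at 37C, then dosed with compounds plus a stimulation mix containing 100uM IBMX and 25uM Ro-20-1724 for 0.5hr at room temperature. cAMP was measured by HTRF competition, 1hr.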

Assay [19] has as its target D(2) dopamine receptor (Homo sapiens) (UniProt P14416). In words: Dopamine D2 receptor (DRD2) small molecule agonists, cell-based qHTS assay (AID 1963594). Note: nearly all actives have a fitted effect of over 35% in size. A digest of the protocol: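 HEK293 cells stably expressing DRD2 were cultured 24 h at 37 C, then given Ro20-1724 (0.1 mM final) and compounds for 10 min at room temperature. NKH477 (200nM) was then added for 30 min. cAMP was read by HTRF.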

Assay [20] has the same target. The experiment in a line: Dopamine D2 receptor (DRD2) small molecule antagonists, cell-based qHTS assay (AID 1963595; active = well fitted inhibition curve with a large enough effect in the signal ratio in the repeat runs, with a control signal flat; the % refers to the signal ratio). Put shortly:
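Readout: HTRF cAMP, cAMP-d2 competing with cellular cAMP for anti-cAMP cryptate, read after 1 h. Cells: DRD2-HEK293. Conditions: 0.1 mM Ro20-1724, 12 nM quinpirole, 200 nM NKH477, 30 min RT.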

Unmarked numbers belong to inactive results. Results filed as inconclusive are left out. Calls of active or inactive are those of the source. Unless noted, calls come from the whole dose curve.

Sequence of Muscarinic acetylcholine receptor M1 (Homo sapiens) (P11229 whole entry, looked up): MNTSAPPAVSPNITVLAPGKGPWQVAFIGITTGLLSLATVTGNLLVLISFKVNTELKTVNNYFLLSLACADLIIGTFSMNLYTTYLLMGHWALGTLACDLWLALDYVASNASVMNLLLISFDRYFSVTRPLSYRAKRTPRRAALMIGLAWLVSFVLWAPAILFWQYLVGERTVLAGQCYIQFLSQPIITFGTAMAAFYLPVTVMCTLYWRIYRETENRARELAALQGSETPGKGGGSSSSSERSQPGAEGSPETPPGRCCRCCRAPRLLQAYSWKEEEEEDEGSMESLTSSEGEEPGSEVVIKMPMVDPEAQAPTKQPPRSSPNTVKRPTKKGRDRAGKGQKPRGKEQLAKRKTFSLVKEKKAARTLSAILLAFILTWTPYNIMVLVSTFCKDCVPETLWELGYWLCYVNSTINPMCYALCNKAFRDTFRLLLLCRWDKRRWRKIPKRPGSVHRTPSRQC
Sequence of Beta-2 adrenergic receptor (Homo sapiens) (P07550 whole entry, looked up): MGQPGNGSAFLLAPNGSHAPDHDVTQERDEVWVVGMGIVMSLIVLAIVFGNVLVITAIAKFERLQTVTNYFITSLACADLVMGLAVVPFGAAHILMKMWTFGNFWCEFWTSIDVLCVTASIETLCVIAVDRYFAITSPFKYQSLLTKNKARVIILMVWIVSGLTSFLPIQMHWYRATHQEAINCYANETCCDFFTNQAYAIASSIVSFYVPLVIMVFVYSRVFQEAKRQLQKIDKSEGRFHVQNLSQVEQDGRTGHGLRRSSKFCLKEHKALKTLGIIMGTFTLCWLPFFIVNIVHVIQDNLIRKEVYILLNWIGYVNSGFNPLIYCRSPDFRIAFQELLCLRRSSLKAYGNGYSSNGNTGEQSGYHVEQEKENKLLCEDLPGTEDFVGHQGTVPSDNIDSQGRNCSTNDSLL
Sequence of KiSS-1 receptor (Homo sapiens) (Q969F8 whole entry, looked up): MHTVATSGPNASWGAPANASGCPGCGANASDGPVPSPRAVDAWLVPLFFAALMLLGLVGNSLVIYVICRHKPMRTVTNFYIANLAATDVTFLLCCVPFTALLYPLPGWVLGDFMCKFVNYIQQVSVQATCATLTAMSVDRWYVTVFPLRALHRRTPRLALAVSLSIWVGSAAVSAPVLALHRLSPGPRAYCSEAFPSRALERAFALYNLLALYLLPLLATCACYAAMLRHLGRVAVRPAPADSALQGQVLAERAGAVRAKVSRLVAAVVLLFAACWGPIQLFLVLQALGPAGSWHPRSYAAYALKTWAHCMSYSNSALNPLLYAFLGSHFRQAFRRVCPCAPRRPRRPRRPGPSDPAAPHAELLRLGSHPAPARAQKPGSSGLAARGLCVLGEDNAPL
Sequence of 5-hydroxytryptamine receptor 2A (Homo sapiens) (P28223 whole entry, looked up): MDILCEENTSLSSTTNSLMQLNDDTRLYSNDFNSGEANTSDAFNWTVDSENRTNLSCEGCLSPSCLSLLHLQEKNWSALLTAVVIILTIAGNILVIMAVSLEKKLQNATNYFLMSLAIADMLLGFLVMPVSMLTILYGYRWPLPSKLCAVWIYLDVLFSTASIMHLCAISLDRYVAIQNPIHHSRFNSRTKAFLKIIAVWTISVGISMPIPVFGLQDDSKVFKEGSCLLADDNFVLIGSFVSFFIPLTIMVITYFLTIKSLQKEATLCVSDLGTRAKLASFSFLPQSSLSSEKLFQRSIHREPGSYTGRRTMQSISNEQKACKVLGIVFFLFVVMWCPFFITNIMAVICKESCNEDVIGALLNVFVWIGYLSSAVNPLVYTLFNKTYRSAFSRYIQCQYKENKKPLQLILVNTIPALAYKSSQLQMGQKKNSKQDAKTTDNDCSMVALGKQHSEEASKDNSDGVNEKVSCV
Sequence of D(2) dopamine receptor (Homo sapiens) (P14416 whole entry, looked up): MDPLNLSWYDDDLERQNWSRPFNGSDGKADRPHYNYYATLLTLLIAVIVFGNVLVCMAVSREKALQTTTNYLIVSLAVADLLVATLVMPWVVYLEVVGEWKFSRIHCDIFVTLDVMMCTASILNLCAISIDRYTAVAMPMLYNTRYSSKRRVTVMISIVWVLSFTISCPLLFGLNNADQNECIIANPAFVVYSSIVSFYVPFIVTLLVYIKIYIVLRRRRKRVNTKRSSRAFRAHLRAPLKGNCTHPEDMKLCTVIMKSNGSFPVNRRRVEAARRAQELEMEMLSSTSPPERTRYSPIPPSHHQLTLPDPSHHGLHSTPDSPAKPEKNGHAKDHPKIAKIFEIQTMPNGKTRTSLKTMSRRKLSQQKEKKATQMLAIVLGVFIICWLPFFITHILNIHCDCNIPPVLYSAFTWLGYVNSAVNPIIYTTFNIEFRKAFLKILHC
Sequence of Gonadotropin-releasing hormone receptor (Homo sapiens) (P30968 whole entry, looked up): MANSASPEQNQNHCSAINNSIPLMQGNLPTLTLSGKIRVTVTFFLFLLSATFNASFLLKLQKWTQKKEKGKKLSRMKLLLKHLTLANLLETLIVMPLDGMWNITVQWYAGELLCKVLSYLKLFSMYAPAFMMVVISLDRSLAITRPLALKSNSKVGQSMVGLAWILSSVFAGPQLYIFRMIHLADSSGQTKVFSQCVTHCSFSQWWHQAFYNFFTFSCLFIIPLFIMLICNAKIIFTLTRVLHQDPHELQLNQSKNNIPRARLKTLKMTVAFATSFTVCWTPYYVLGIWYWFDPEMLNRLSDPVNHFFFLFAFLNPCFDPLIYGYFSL

For `CCC(=O)c1c(O)cc(O)cc1O`, the Potency result in assay [1], in assay [2], in assay [3], in assay [6], in assay [7] and in assay [8] was “inactive” throughout. The Potency result in assay [9], in assay [10], in [11], in assay [12], in assay [13] and in assay [14] was “inactive” in each case. For the same compound, the Potency entry in assay [15], in assay [16], in [17], in [18], in assay [19] and in assay [20] was “inactive” in each case. The result in assay [4] and in assay [5] was inactive.

In the case of `CCN(CC)CCOC(=O)C(c1ccccc1)c1ccccc1`, the Potency entry in assay [1], in assay [2], in assay [3], in assay [6], in [7] and in assay [8] was “inactive” throughout. The Potency result in [9], in assay [10], in [11], in assay [14], in assay [15] and in [16] was “inactive” each time. Further, the Potency result in assay [17] and in assay [19] was “inactive” each time. Besides, the result in [4] and in [5] was inactive. In addition, the Potency in assay [13] is 10.3 nM (active).

Take `O=C(CCC1CCN(Cc2ccccc2)CC1)c1ccc2c(c1)NCCCC2`: the Potency result in assay [1], in assay [2], in assay [3], in assay [6], in assay [7] and in assay [8] was “inactive” each time. For the same compound, the Potency result in assay [9], in assay [10], in assay [11], in assay [14] and in [17] was “inactive” in each case. Further, the result in [4] and in assay [5] was inactive. Also, in assay [13], the Potency is 3260 nM (active).

With `CCCCCCCCCCCCCCCCCCN(C)C`, the Potency entry in assay [1], in assay [2], in [3], in [6], in assay [7] and in [8] was “inactive” each time. Besides, the Potency entry in assay [9], in assay [10], in assay [11], in assay [12], in assay [13] and in [14] was “inactive” each time. Moreover, the Potency result in [15], in assay [16], in assay [17], in assay [18], in assay [19] and in assay [20] was “inactive” throughout. For the same compound, the outcome in [4] and in [5] was inactive.

As to `Nc1ccc(S(=O)(=O)Nc2ccccc2)cc1`, the Potency entry in assay [1], in [2], in [3], in assay [6], in assay [7] and in [8] was “inactive” in each case. In addition, the Potency entry in assay [9], in assay [10], in assay [11], in assay [12], in [13] and in assay [14] was “inactive” each time. For the same compound, the Potency entry in assay [15], in [16], in assay [17], in assay [18], in assay [19] and in assay [20] was “inactive” each time. The outcome in assay [4] and in [5] was inactive.

For the compound `O=C1c2ccccc2C(=O)N1CO`, the Potency result in assay [1], in assay [2], in assay [3], in assay [6], in assay [7] and in assay [8] was “inactive” throughout. The Potency result in assay [9], in assay [10], in assay [11], in [12], in assay [13] and in [14] was “inactive” throughout. The Potency entry in [15], in assay [16], in assay [17], in [18], in [19] and in [20] was “inactive” throughout. Besides, the result in assay [4] and in [5] was inactive.

In the case of `O=C(Oc1ccccc1)c1ccccc1C(=O)Oc1ccccc1`, the Potency result in assay [1], in assay [2], in assay [3], in [6], in assay [7] and in assay [8] was “inactive” in each case. Also, the Potency result in assay [9], in assay [10], in assay [11], in [12], in assay [13] and in assay [14] was “inactive” in each case. Also, the Potency result in assay [15], in assay [16], in [17], in [18], in assay [19] and in assay [20] was “inactive” in each case. Also, the result in [4] and in assay [5] was inactive.

These data come from PubChem BioAssay (Tox21).
